Test results: PubChem BioAssay (Tox21)
Values joined by “and” are separate entries in the source; they are usually repeats but may differ in a detail not shown here. Identical values can stand only once. Inconclusive results are not listed. A call without a number means that no potency is given here. A structure can be active in one record and inactive in another. Active and inactive are the calls of the source. Unless noted, the call rests on the fitted dose curve; in most records, active means well fitted curve in the direction sought with a large enough effect in the repeat runs; inconclusive means weak or mixed curves; inactive means no such curve, though single readings can be large; an effect the other way counts as inactive or inconclusive.

Key:
[1] = qHTS assay to identify small molecule agonists of the hypoxia (HIF-1) signaling pathway - cell viability counter screen (AID 1224844; calls by dose curve; further: nearly all actives have a fitted effect of over 50% in size; further: potency means the concentration at half of the fitted maximal effect)
How it was run: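 Luminescent ATP content (CellTiter-Glo, 30 min, room temperature) served as the viability measure in HRE-bla ME-180 cells exposed to compounds for 17 hrs in low-serum medium (0.5% dialyzed FBS).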

[2] = qHTS assay to identify small molecule agonists of H2AX (AID 1224845; active means well fitted activation curve with a large enough effect in the signal ratio in the repeat runs, not every such curve was filed as active; the % refers to the signal ratio; further: potency means the concentration at half of the fitted maximal effect)
How it was run: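 Wild-type CHO-K1 cells, plated overnight, exposed 3hr at 37C to 15 concentrations (0.76% DMSO final). Lysed, then HTRF anti-pH2AX (S139) cryptate and anti-H2AX-d2 antibodies, 24 hr room temperature; 665/620 nm emission read.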

[3] = qHTS assay to identify small molecule agonists of the hypoxia (HIF-1) signaling pathway (AID 1224846; active means well fitted activation curve with a large enough effect in the signal ratio in the repeat runs, not every such curve was filed as active; the % refers to the signal ratio)
How it was run: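 Measured by blue/green FRET after loading CCF4-AM: beta-lactamase expressed from a hypoxia response element in ME-180 cells. Test agents were delivered in DMSO and left 17 hrs; cells had been plated 5 hrs earlier in low-serum (0.5% dialyzed FBS) medium.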

[4] = qHTS assay to identify small molecule agonists of the estrogen related receptor (ERR) signaling pathway from Tox21 library (AID 1224849; calls by dose curve; further: nearly all actives have a fitted effect of over 15% in size); conditions: ERR reporter cell line, ONE-Glo luciferase, 18 h; at 92.4 µM (top of the series) unless noted
How it was run: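 We plated ERR reporter cells, waited 6 h, added compounds in DMSO by pin tool and incubated them 18 h at 37 C. ONE-Glo was then added and luminescence read after 30 min.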

[5] = qHTS RealTime-Glo MT Cell Viability Assay in HepG2 cells - 24 hour (AID 1224867); further: nearly all actives have a fitted effect of over 50% in size; further: potency means the concentration at half of the fitted maximal effect
How it was run: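 Real-time, nonlytic viability: 600 HepG2 cells/well mixed with NanoLuc enzyme plus prosubstrate; 5 h settle, compound (DMSO) added by pintool; luminescence monitored over 40 h at 37 C.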

[6] = A CellTox Green Cytotoxicity Assay to monitor cytotoxicity in HEK293 cells - 0 hour (AID 1224869); further: nearly all actives have a fitted effect of over 50% in size
How it was run: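 Each value comes from one timepoint of a single continuous run in which HEK293 cells with CellTox Green were exposed to compound for up to 40 h at 37 C, dye fluorescence rising with cell death.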

[7] = qHTS RealTime-Glo MT Cell Viability Assay in HepG2 cells - 40 hour (AID 1224870); further: nearly all actives have a fitted effect of over 50% in size; further: potency means the concentration at half of the fitted maximal effect
How it was run: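 HepG2 cells (600/well) mixed with RealTime-Glo MT reagent, settled 5 h at 37 C/5% CO2 before compound addition. Nonlytic NanoLuc luminescence from viable-cell prosubstrate reduction read repeatedly during 40 h treatment at 37 C.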

[8] = qHTS assay to identify small molecule agonists of H2AX - cell viability counter screen (AID 1224847; calls by dose curve; further: nearly all actives have a fitted effect of over 30% in size; further: potency means the concentration at half of the fitted maximal effect)
How it was run: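 Quantitative HTS viability measurement: CHO-K1 wild-type cells in serum (10% FBS) medium, short 3 hr drug exposure at 37C with 0.76% DMSO, CellTiter-Glo luminescent detection.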

[9] = qHTS assay to identify small molecule antagonists of the estrogen related receptor (ERR) signaling pathway from Tox21 library (AID 1224848); further: nearly all actives have a fitted effect of over 50% in size; further: potency means the concentration at half of the fitted maximal effect
How it was run: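 ERR reporter cell line (from NTP) seeded 2,000 cells/well, rested 6 h at 37 C/5% CO2, then pin-dosed with compounds in DMSO. After 18 h at 37 C, ONE-Glo added; luminescence read after 30 min at room temperature.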

[10] = qHTS RealTime-Glo MT Cell Viability Assay in HEK293 cells - 32 hour (AID 1224868); further: nearly all actives have a fitted effect of over 50% in size; further: potency means the concentration at half of the fitted maximal effect
How it was run: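 Cells + reagent dispensed (600 cells/well, HEK293) → 5 h at 37 C/5% CO2 → 23 nL compound in DMSO pinned → 40 h at 37 C → luminescence read at 0, 8, 16, 24, 32, 40 h.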

## COP(=O)(OC)SCn1c(=O)oc2cc(Cl)cnc21
[1]
  Potency: 49 µM (active)
[2]
  Potency: inactive
[3]
  outcome: inactive
[4]
  activity change, positive = activation: -27.7% (inactive)
[5]
  Potency: inactive
[6]
  Potency: inactive
[7]
  Potency: inactive

## C[C@H]1O[C@@H](O[C@H]2[C@@H](O)C[C@H](O[C@H]3[C@@H](O)C[C@H](O[C@H]4CC[C@@]5(C)[C@H](CC[C@@H]6[C@@H]5CC[C@]5(C)[C@@H](C7=CC(=O)OC7)CC[C@]65O)C4)O[C@@H]3C)O[C@@H]2C)C[C@H](O)[C@@H]1O
[1]
  Potency: 98.3 nM (active) and 190 nM (active)
[2]
  Potency: inactive
[8]
  Potency: inactive
[9]
  Potency: inactive
[4]
  activity change, positive = activation: -72.7% [at 42.5 µM] (inactive) and -65% [at 42.5 µM] (active)
[5]
  Potency: inactive
[10]
  Potency: 31.1 nM (active) and 95.2 nM (active)
[6]
  Potency: inactive
[7]
  Potency: inactive

## ClCCN1CCOCC1
[1]
  Potency: inactive
[2]
  Potency: inactive
[8]
  Potency: inactive
[9]
  Potency: inactive
[4]
  activity change, positive = activation: -2.74% (inactive)
[5]
  Potency: inactive
[10]
  Potency: inactive
[6]
  Potency: inactive
[7]
  Potency: inactive

## Cc1cc(C)cc(OP(=O)(Oc2cc(C)cc(C)c2)Oc2cc(C)cc(C)c2)c1
[1]
  Potency: inactive
[2]
  Potency: inactive
[8]
  Potency: inactive
[9]
  Potency: inactive
[4]
  activity change, positive = activation: 0.886% (inactive)
[5]
  Potency: inactive
[10]
  Potency: inactive
[6]
  Potency: inactive
[7]
  Potency: inactive

## N#Cc1ccccc1Cl
[1]
  Potency: inactive
[2]
  Potency: inactive
[3]
  outcome: inactive
[9]
  Potency: inactive
[4]
  activity change, positive = activation: 1.91% (inactive)
[5]
  Potency: inactive
[10]
  Potency: inactive
[6]
  Potency: inactive
[7]
  Potency: inactive

## O=C(NC(=O)c1c(F)cccc1F)Nc1cc(Cl)c(OC(F)(F)C(F)F)c(Cl)c1
[1]
  Potency: inactive
[2]
  Potency: inactive
[8]
  Potency: inactive
[5]
  Potency: inactive
[10]
  Potency: inactive
[6]
  Potency: inactive
[7]
  Potency: inactive

## NNC(=O)c1ccccc1
[1]
  Potency: inactive
[2]
  Potency: inactive
[8]
  Potency: inactive
[5]
  Potency: inactive
[10]
  Potency: inactive
[6]
  Potency: inactive
[7]
  Potency: inactive

## C[CH2][Hg][N]1C(=O)C2C(C1=O)C1(Cl)C(Cl)=C(Cl)C2(Cl)C1(Cl)Cl (stereo not drawn)
[1]
  Potency: 2.33 µM (active)
[2]
  Potency: 10.7 µM (active)
[8]
  Potency: 13.5 µM (active)
[4]
  activity change, positive = activation: -76.3% [at 19 µM] (inactive)
[5]
  Potency: 6.57 µM (active)
[10]
  Potency: 2.33 µM (active)
[6]
  cytotoxicity: -0.189% [at 15.8 µM] (inactive)
[7]
  Potency: 6.57 µM (active)

## CCCCCCCCCCCCCCCC[N+](C)(C)C
[1]
  Potency: inactive
[2]
  Potency: inactive
[8]
  Potency: 54.6 µM (active) and 101 µM (active) and 49.2 µM (active)
[5]
  Potency: inactive and 49 µM (active) and 23.9 µM (active)
[10]
  Potency: 9.42 µM (active) and 21.9 µM (active) and 8.49 µM (active)
[6]
  Potency: inactive
[7]
  Potency: 24.5 µM (active) and 21.3 µM (active)

## Cc1cc(C)c(C2=C(OC(=O)CC(C)(C)C)C3(CCCC3)OC2=O)c(C)c1
[1]
  Potency: inactive
[2]
  Potency: inactive
[9]
  Potency: inactive
[4]
  activity change, positive = activation: -1.28% (inactive)
[5]
  Potency: inactive
[10]
  Potency: inactive
[6]
  Potency: inactive
[7]
  Potency: inactive

## C=CCOC(N)=O
[1]
  Potency: inactive
[2]
  Potency: inactive
[8]
  Potency: inactive
[9]
  Potency: inactive
[4]
  activity change, positive = activation: 2.68% (inactive)
[5]
  Potency: inactive
[10]
  Potency: inactive
[6]
  Potency: inactive
[7]
  Potency: inactive

## CCC[CH2][Sn]([CH2]CCC)([CH2]CCC)[O]C(=O)c1ccccc1
[1]
  Potency: 0.549 µM (active)
[2]
  Potency: 0.505 µM (active)
[8]
  Potency: 0.713 µM (active)
[9]
  Potency: 0.486 µM (active)
[4]
  activity change, positive = activation: -78% (inactive)
[5]
  Potency: 0.49 µM (active)
[6]
  Potency: inactive
[7]
  Potency: 0.389 µM (active)

## Clc1ccc(-c2ccccc2)cc1
[1]
  Potency: inactive
[2]
  Potency: inactive
[8]
  Potency: inactive
[9]
  Potency: inactive
[4]
  activity change, positive = activation: 3.89% (inactive)
[5]
  Potency: inactive
[6]
  Potency: inactive
[7]
  Potency: inactive

## Cc1cc(N=Nc2ccccc2C)ccc1N
[1]
  Potency: inactive
[2]
  Potency: inactive
[8]
  Potency: 113 µM (active) and 89.8 µM (active)
[9]
  Potency: inactive
[4]
  activity change, positive = activation: 34.9% (active) and 43.7% (active)
[10]
  Potency: 21.9 µM (active)
[6]
  Potency: inactive
[7]
  Potency: inactive

## Cc1cc(C(C)(C)c2cc(C)c(O)c(C)c2)cc(C)c1O
[1]
  Potency: inactive
[2]
  Potency: inactive
[8]
  Potency: 109 µM (active)
[9]
  Potency: 26.4 µM (active)
[4]
  activity change, positive = activation: -83.8% (inactive)
[10]
  Potency: 18.9 µM (active)
[6]
  Potency: inactive
[7]
  Potency: inactive

## CC(=[OH+])/C=C(/C)[O-].CC(=[OH+])/C=C(\C)[O-].CC(=[OH+])/C=C(\C)[O-].[Al]
[1]
  Potency: inactive
[2]
  Potency: inactive
[8]
  Potency: inactive
[5]
  Potency: inactive
[10]
  Potency: inactive
[6]
  Potency: inactive
[7]
  Potency: inactive

## CN(C)C(=S)[S-].CN(C)C(=S)[S-].[Cu+2]
[1]
  Potency: 2.67 µM (active)
[2]
  Potency: 2.45 µM (active)
[8]
  Potency: 27.5 µM (active)
[5]
  Potency: 2.67 µM (active)
[6]
  cytotoxicity: -8.31% [at 15.8 µM] (inactive)
[7]
  Potency: 2.38 µM (active)

## ClC1=C(Cl)[C@]2(Cl)[C@@H]3[C@@H](Cl)[C@H](Cl)C[C@@H]3[C@@]1(Cl)C2(Cl)Cl
[1]
  Potency: inactive
[2]
  Potency: inactive
[8]
  Potency: inactive
[9]
  Potency: inactive
[4]
  activity change, positive = activation: -5.06% (inactive)
[5]
  Potency: inactive
[7]
  Potency: inactive

## CCCN(CC)CC1COC2(CCC(C(C)(C)C)CC2)O1 (stereo not drawn)
[1]
  Potency: inactive
[2]
  Potency: inactive
[8]
  Potency: inactive
[5]
  Potency: inactive
[10]
  Potency: inactive
[6]
  Potency: inactive
[7]
  Potency: inactive

## Nc1ccc([N+](=O)[O-])cc1Cl
[1]
  Potency: inactive
[2]
  Potency: inactive
[8]
  Potency: inactive
[5]
  Potency: inactive
[10]
  Potency: inactive
[6]
  Potency: inactive
[7]
  Potency: inactive

## Oc1cc(Cl)c(Cl)c(Cl)c1
[1]
  Potency: inactive
[2]
  Potency: inactive
[8]
  Potency: 42.7 µM (active)
[9]
  Potency: 29.1 µM (active)
[4]
  activity change, positive = activation: -65.2% (inactive)
[5]
  Potency: inactive
[6]
  Potency: inactive
[7]
  Potency: inactive

## CCCCCCCCCCCCCCC(Br)C(=O)O (stereo not drawn)
[1]
  Potency: 49 µM (active)
[2]
  Potency: inactive
[8]
  Potency: inactive
[5]
  Potency: inactive
[10]
  Potency: inactive
[6]
  Potency: inactive
[7]
  Potency: inactive

## C[C@]12CC[C@@H]3c4ccc(OC(=O)N(CCCl)CCCl)cc4CC[C@H]3[C@@H]1CC[C@@H]2O
[1]
  Potency: inactive
[2]
  Potency: inactive
[9]
  Potency: inactive
[4]
  activity change, positive = activation: -21.8% [at 42.5 µM] (inactive)
[5]
  Potency: inactive
[10]
  Potency: inactive
[6]
  Potency: inactive
[7]
  Potency: inactive

## N#CCCSCCC#N
[1]
  Potency: inactive
[2]
  Potency: inactive
[8]
  Potency: inactive
[5]
  Potency: inactive
[10]
  Potency: inactive
[6]
  Potency: inactive
[7]
  Potency: inactive

## c1ccc2cc3c(cc2c1)-c1cccc2cccc-3c12
[1]
  Potency: inactive
[2]
  Potency: inactive
[8]
  Potency: inactive
[9]
  Potency: inactive
[5]
  Potency: inactive
[10]
  Potency: inactive
[6]
  Potency: inactive
[7]
  Potency: inactive
